Source: PubChem (National Center for Advancing Translational Sciences (NCATS))
Only some compounds are listed: those with a hit (about 12% of all), similar ones and a draw of the others.
BAZ2B block = blocks human BAZ2B; Potency, µM (doses to about 114 µM), most hits filed as inhibitors; Q9UIF8; 360,000 compounds, 4.4% hits; AlphaScreen BAZ2B-H3K14Ac peptide displacement; also: nearly all actives have a fitted effect of over 60% in size
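AlphaScreen displacement of biotin-H3(5-23)K14Ac peptide (50 nM final) from BAZ2B (50 nM final) in PBS pH 7.4, 0.01% Tween-20; complex preformed 30 min RT, then compounds (top 110 uM) 30 min RT, beads 20 min dark.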
G9a block = inhibitors of human histone lysine methyltransferase G9a. AID 504332. Potency, µM (series often up to 102 µM), actives largely listed as inhibitors. 350,000 compounds, 8.8% hits. G9a H3K9 monomethylation, AlphaScreen, 2 h. Q96KQ7; also: nearly all actives have a fitted effect of over 75% in size
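Using a bead-based AlphaScreen, monomethylated H3K9 product from 2 h room-temperature reactions (G9a 20 nM, peptide 500 nM, SAM 20 uM) was detected with 0.5 ug/mL rabbit anti-H3K9me1 antibody.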
Sfp PPTase inh = Sfp phosphopantetheinyl transferase inhibition. Q9F4F7. Biochemical Sfp PPTase activity, qHTS. Potency, µM, usual class: inhibitors. 310,000 compounds, 3.5% hits. AID 1490;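 also: the enzyme is Sfp with the accession as filed and its product quenches rhodamine fluorescence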
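Compounds were incubated with enzyme (final 15 nM) for 15 min at room temperature before substrate addition started the reaction. Fluorescence at 525 nm excitation, 598 nm emission was recorded immediately and after 30 minutes.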
JMJD2A Tudor = blocks the human JMJD2A Tudor domain; AlphaScreen JMJD2A-Tudor / H3K4me3 peptide binding; Potency, µM (doses to about 114 µM), most hits filed as inhibitors; 390,000 compounds, 4.4% hits; AID 504339; also: nearly all actives have a fitted effect of over 50% in size
Target sequence (O75164 whole entry, looked up, the tested form may be a part): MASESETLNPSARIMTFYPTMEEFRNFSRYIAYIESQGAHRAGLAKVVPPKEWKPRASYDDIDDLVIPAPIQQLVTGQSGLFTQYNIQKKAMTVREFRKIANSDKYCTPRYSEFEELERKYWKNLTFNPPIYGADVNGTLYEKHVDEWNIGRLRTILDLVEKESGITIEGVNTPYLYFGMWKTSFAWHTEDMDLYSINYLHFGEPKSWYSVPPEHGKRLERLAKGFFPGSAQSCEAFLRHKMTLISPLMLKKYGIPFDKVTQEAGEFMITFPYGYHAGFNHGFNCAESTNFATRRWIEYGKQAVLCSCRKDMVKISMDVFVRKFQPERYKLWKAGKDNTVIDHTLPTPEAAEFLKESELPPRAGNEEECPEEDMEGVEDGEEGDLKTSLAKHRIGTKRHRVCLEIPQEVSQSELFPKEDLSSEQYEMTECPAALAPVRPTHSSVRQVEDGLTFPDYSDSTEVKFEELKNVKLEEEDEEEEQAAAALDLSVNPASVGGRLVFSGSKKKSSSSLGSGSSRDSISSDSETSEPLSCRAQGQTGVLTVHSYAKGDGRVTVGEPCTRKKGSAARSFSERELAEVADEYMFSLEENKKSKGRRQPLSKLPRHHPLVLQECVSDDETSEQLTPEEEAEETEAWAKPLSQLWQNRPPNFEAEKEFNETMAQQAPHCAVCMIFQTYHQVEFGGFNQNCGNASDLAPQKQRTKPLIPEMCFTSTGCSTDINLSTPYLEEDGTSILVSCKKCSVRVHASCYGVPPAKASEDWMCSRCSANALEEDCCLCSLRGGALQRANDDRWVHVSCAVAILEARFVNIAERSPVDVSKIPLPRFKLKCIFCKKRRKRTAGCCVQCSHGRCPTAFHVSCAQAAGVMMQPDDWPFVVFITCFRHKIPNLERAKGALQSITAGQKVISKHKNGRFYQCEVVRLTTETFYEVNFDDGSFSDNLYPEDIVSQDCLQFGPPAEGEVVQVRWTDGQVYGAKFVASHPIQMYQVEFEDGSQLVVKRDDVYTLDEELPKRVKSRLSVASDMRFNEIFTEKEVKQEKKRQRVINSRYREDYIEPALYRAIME
HP1b chromo inh = blocks HP1-beta chromodomain binding to methylated histone tails. Potency, µM (highest dose often 114 µM), actives largely listed as inhibitors. AID 540317. 390,000 compounds, 0.56% hits. AlphaScreen HP1-beta / biotin-H3K9me3 peptide binding. P83916; also: nearly all actives have a fitted effect of over 70% in size
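HP1-beta protein (50 nM final) preincubated 30 min at room temperature with biotinylated H3(1-18)K9me3 peptide (50 nM) in PBS pH 7.4, 0.01% Tween-20, then compound added for 30 min. AlphaScreen streptavidin donor/nickel chelate acceptor beads (10 ug/mL final), 30 min dark, luminescence read.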
Hits are given with their value; i = inactive; ? = inconclusive; nt = no result shown; [ ] = dose if it differs, or a comment. Calls follow the shape of the dose curve; as a rule, active = well fitted curve in the direction sought with a large enough effect; inconclusive = small, poorly fitted or top-dose-only effect, or another doubt; inactive = no such curve, though single readings can be large; an effect the other way counts as inactive or inconclusive.

SMILES | BAZ2B block | G9a block | Sfp PPTase inh | JMJD2A Tudor | HP1b chromo inh
COc1ccc(/C=N/NC2=NS(=O)(=O)c3ccccc32)cc1 | i | i | i | i | i
CCc1ccc(C(=O)CCC(=O)Nc2cccc(S(=O)(=O)N3CCCCC3)c2)cc1 | i | i | nt | i | i
CCc1ccc(C(=O)CSC2=C(C#N)C(c3ccco3)C(C(C)=O)=C(C)N2)cc1 (stereo not given) | i | 40µM | 56µM | i | i
CCCCSc1nnc2c(n1)OC(c1ccc(Br)s1)N(C(C)=O)c1ccccc1-2 (stereo not given) | ? | 10µM | nt | ? | i
Cc1ccc(S(=O)(=O)Nc2nc3ccccc3nc2N2CCN(c3ccccc3F)CC2)cc1 | ? | i | i | i | i
COc1ccc2[nH]c(C)c(CCNC(=S)Nc3cccc(C)c3C)c2c1 | 35.5µM | ? | i | 56.2µM | ?
CCCCN1C(=O)/C(=C/C=C2\N(C)c3ccccc3C2(C)C)SC1=S | 8.9µM | ? | i | nt | nt
CCCN(CCC)c1nc2ccccc2nc1C(C#N)C(=O)OCCOC (stereo not given) | i | i | i | i | i
CCCCn1c(N)c(N(CCC(C)C)C(=O)c2ccc3c(c2)OCCO3)c(=O)[nH]c1=O | i | i | nt | i | i
O=C(CC1C(=O)NCCN1Cc1ccccc1C(F)(F)F)NC1CCC1 (stereo not given) | i | nt | i | i | i
COc1ccc(CN(C)C(=O)CNC(=O)c2sc3ccccc3c2Cl)c(OC)c1OC | nt | nt | nt | 89µM | i
CCOC(=O)c1ccc(N=Cc2nc(-c3ccccc3)oc2OC(C)=O)cc1 | i | 7.9µM | i | i | i
O=C(O)c1cc(NCc2c(F)cccc2Cl)ccc1N1CCOCC1 | i | 13µM | i | i | i
C=CCNCCOCCOc1ccccc1-c1ccccc1 | 79µM | nt | i | 50µM | i
Cc1cccc(-n2ncc3c(Nc4ccc(Oc5ccc(Cl)cc5)cc4)ncnc32)c1 | i | i | nt | i | i
Cc1nc2c3ccccc3nc(NNC(=O)CCC(=O)N3CCN(c4ccccc4)CC3)n2n1 | i | i | i | i | i
Cc1c(C(c2cccc([N+](=O)[O-])c2O)c2c(C)n(C)n(-c3ccccc3)c2=O)c(=O)n(-c2ccccc2)n1C | i | i[12.7 µM] | i | i | i
COc1cc(Cl)c(C)cc1NC(=O)c1ccccc1-n1cnnn1 | nt | nt | nt | i | i
CC(C)N1C(=S)N(Cc2ccco2)C(=O)C1CC(=O)Nc1ccccc1 (stereo not given) | ? | 50µM | i | i | i
COc1ccc(C(c2nnnn2Cc2ccccc2)N2CCN(c3ccccc3)CC2)cc1 (stereo not given) | 79.4µM | i[12.7 µM] | i | i | i
CCOc1ccccc1C1C(C(=O)OC)=C(N)OC2=C1C(=O)CCC2 (stereo not given) | i | i | i | i | i
Cc1ccc(S(=O)(=O)N2CCCCC2)cc1NC(=O)CNc1ccc(C(F)(F)F)cc1 | i | 56µM | nt | i | i
S=c1nc(-c2sccc2OCc2ccc(Cl)cc2Cl)[nH][nH]1 | ? | 45µM | ? | i[11.4 µM] | i
Cc1ccc(NS(=O)(=O)c2ccc3c(c2)CCCC(=O)N3)cc1C | nt | nt | nt | i | nt
O=C(N/N=C/c1cccc2ccccc12)c1ccncc1 | ? | nt | i | i | i
SMILES | BAZ2B block | G9a block | Sfp PPTase inh | JMJD2A Tudor | HP1b chromo inh
Cc1ccc(S(=O)(=O)NCCC(=O)NNC(=O)COc2ccccc2Cl)cc1C | i | i[12.7 µM] | nt | i | i
Cc1sc(Cc2nc(O)cs2)nc1-c1ccccc1 | i | ? | 32µM | i[11.4 µM] | i
C(=NN1CCCCCC1)c1cccc2ccccc12 | nt | nt | nt | 50µM | ?
Cn1cccc1Cc1nnc(SCC(=O)N2CCCC2)n1CCc1ccccc1 | ? | ? | i | i | i
COc1ccc(CCNc2nc(C)cc(=O)[nH]2)cc1OC | nt | nt | nt | i | i
CS(=O)(=O)c1ccc(S(=O)CC(=O)OCc2ccccc2)c([N+](=O)[O-])c1 (stereo not given) | i | 10µM | i | i | i
O=C(OCC(=O)N1N=C(c2ccc(Cl)cc2)CC1c1ccco1)c1ccco1 (stereo not given) | i | ? | i | i | i
COc1ccc(S(=O)(=O)N2CCN(Cc3cccc([N+](=O)[O-])c3)CC2)cc1 | nt | nt | nt | 20µM | ?
